Pf growth 48h = Primary qHTS for delayed death inhibitors of the malarial parasite plastid, 48 hour incubation. P. falciparum luciferase growth in erythrocytes, 48 h. actives 5.9% (n = 310,000). Potency, µM (highest dose often 28.7 µM), for the others: at the top dose activity change, negative = inhibition, hits mostly inhibitors; also: potency is read from the fitted curve at half-maximal effect; % is scaled to controls: 0 for no effect and ±100 for the full control effect
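Luminescence readout; reporter = integrated firefly luciferase in P. falciparum. RBC culture at 2% hematocrit, 0.1% parasitemia final, 37 C/5% CO2; decreased signal taken as growth inhibition.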
CHX counter = Cycloheximide Counterscreen for Small Molecule Inhibitors of Shiga Toxin; cell reporter, cycloheximide protein synthesis inhibition counterscreen; max response, %; actives 12% (n = 300,000); AID 2314, 2010; in the data active = max response mostly above about 13%, no sharp cut-off; inactive = mostly below about 14%; also: read at 38.3 µM for the half of the compounds with a filed dose; 0% is about no effect
NS1 inh = qHTS Assay for Inhibitors of Influenza NS1 Protein Function. Potency, µM (titrated, usually from 46.1 µM), for the others: top-dose activity, positive = more growth. actives 0.4% (n = 270,000). AID 2326, 2010; calls by dose curve; also: potency is read from the fitted curve at half-maximal effect; actives are rising curves; nearly all actives have a fitted effect of over 50% in size
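Growth recovery, yeast-based: influenza A NS1 expressed in S. cerevisiae causes slow growth, and suppressors are detected by OD600. The parent strain without NS1 is used as positive control.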
Shiga toxin inh = A qHTS for Small Molecule Inhibitors of Shiga Toxin; Vero cells, Shiga toxin protein synthesis inhibition reporter; inhibition, % at 38.7 µM; actives 9.2% (n = 290,000); in the data active = inhibition mostly above about 28%, no sharp cut-off; inactive = mostly below about 43%; also: 0% is about no effect
Pf growth 96h = Primary qHTS for delayed death inhibitors of the malarial parasite plastid, 96 hour incubation; P. falciparum luciferase reporter growth, 96 h; Potency, µM (top dose mostly 28.7 µM), for inactives: at the highest dose activity change, negative = inhibition, hits mostly inhibitors; actives 6.9% (n = 320,000); also: potency is read from the fitted curve at half-maximal effect; % is scaled to controls: 0 for no effect and ±100 for the full control effect
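Compounds incubated with erythrocytes infected by luciferase-expressing P. falciparum (2% hematocrit, 0.05% parasitemia final) for 96 hours, 37 C in 5% CO2. Growth inhibition scored as decreased luciferase luminescence.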
Active calls of the source: *; i = inactive; ? = inconclusive; nt = no result shown; ! = not active in a repeat; [ ] = another dose, or the depositor's remark. Most compounds without a hit are left out; they make up all but 21% or so of the library. Unless noted, calls follow the shape of the dose curve; as a rule, active = well fitted inhibition curve with a large enough effect; inconclusive = small, poorly fitted or top-dose-only effect, or another doubt; inactive = no such curve, though single readings can be large or run the other way.

SMILES | Pf growth 48h | CHX counter | NS1 inh | Shiga toxin inh | Pf growth 96h
CC(=O)c1cnc2cc(-c3cccc(Br)c3)nn2c1C | 129.9% | 38.6* | nt | 91.2* | ?
N/C(=N\OC(=O)c1ccc(Cl)c([N+](=O)[O-])c1)c1ccccc1 | -0.8% | -0.3 | 1.7% | -1.6 | -2.4%
COc1ccc(NC(=O)CN(C)CC(=O)c2c(C)[nH]c3ccccc23)cc1 | ? | nt | nt | nt | 11.7µM*
Cc1c(NC2(C#N)CCCCC2)c(=O)n(-c2ccccc2)n1C | -1.4% | -3.1 | 1.5% | -18.5 | 2.5%
O=C(CSc1ncnc2[nH]ncc12)Nc1cccc(Oc2ccccc2)c1 | -12.2% | 5.9 | nt | -12.0 | ?
COC(=O)CN1C(=O)COc2ccc(S(=O)(=O)N3CCOCC3)cc21 | -14.0% | 14.4 | 8.8% | -3.2 | 9.28µM*
O=C(CNC(=O)c1cccc(OC(F)F)c1)OCn1nnc2ccccc2c1=O | 31.4% | 8.5 | nt | -11.9 | 3.0%
COc1ccc(CCNC(=O)c2c[nH]c3ccc(F)cc3c2=O)cc1OC | 11.7µM* | -3.6 | 19.5% | nt | 0.0%
N#Cc1c(N2CCOCC2)nc(N2CCCCC2)c2c1CCN(C1CCCCC1)C2 | nt | -4.8 | 1.3% | -5.5 | 1.47µM*
CCOC(=O)C1CCN(C(=O)c2ccc(OCC)c(OCC)c2)CC1 | -22.0% | -2.2 | -0.7% | -16.4 | 14.7µM*
O=C(Nc1ccccc1NC(=O)NC1CCCCC1)NC1CCCCC1 | 32.0% | 27.2* | -5.1% | 34.8 | nt
CC(C)(C)C(=O)Nc1ccccc1C(=O)Nc1cc(Cl)ccc1Cl | 11.7µM* | -1.8 | -26.4% | -1.8 | 4.15µM*
Cc1cc(C)cc(C(=O)N(c2ccccn2)C(C)c2ccco2)c1 (stereo not given) | nt | 1.5 | 0.3% | 15.5 | -20.4%
O=C(N/N=C/c1c(O)n(CCc2ccc(F)cc2)c(=O)[nH]c1=O)c1ccncc1 | 5.4% | 15.4 | nt | -1.1 | ?
N#CC1=C(N)C(C#N)(C#N)C(c2cccnc2)C2CN(C(=O)OCc3ccccc3)CC=C12 (stereo not given) | ? | -1.7 | 15.5% | -4.2 | 9.28µM*
COc1ccc(/C=C/C(=O)N(CC(C)C)C2CCS(=O)(=O)C2)cc1 (stereo not given) | -8.3% | nt | nt | nt | ?
COc1cc(C(=O)Nc2cc(Cl)ccc2C)c(-n2cnnn2)cc1OC | 11.5% | -1.2 | 1.3% | -8.1 | 21.0%
CC(=O)N(C1=C(N2CCOCC2)C(=O)c2ccccc2C1=O)c1ccc(C(=O)O)cc1 | 1.04µM* | -5.1 | -0.2% | -10.6 | 0.415µM*
Cc1ccsc1CN(C(=O)c1ccc([N+](=O)[O-])cc1)C1CCS(=O)(=O)C1 (stereo not given) | -24.2% | -0.8 | -14.0% | -7.5 | ?
COc1cccc(N2CCN(C(=O)c3ccccc3SCC(=O)NCc3ccco3)CC2)c1 | ? | nt | nt | nt | -15.1%
CCOc1nc(C)ccc1-c1noc(-c2ccco2)n1 | 152.7% | 32.0* | -25.3% | 41.6 | 21.0%
C[C@@H](C(=O)NCCc1ccccc1)N1C(=O)N2CCc3c([nH]c4ccccc34)[C@@]2(C)C1=O | ? | 19.2* | -94.7% | 20.6* | ?
CC1=CC(C)(C)N2C(=O)C3(N=C(N)NC(Nc4ccccc4)=N3)c3cc(C)cc1c32 (stereo not given) | ? | -2.1 | -7.8% | -5.3 | -1.2%
CCOC(=O)c1ccc(N=C2C(=S)N(c3ccc(C(=O)OCC)cc3)C(=N)N2/N=C/c2ccccc2)cc1 | ? | 11.9 | 13.0% | 32.9* | 10.4µM*
CCN(CC)CCn1c(NC(=O)c2ccccc2O)nc2ccccc21 | -73.6% | 26.1* | -17.4% | nt | 15.8%
SMILES | Pf growth 48h | CHX counter | NS1 inh | Shiga toxin inh | Pf growth 96h
C=CCNC(=O)C1CCN(c2cc(C)nc(-c3ccccc3)n2)CC1 | ? | -2.7 | -1.6% | -9.8 | -7.6%
Nc1nc(NCC2CCCO2)nc(Nc2ccc(Cl)cc2)c1[N+](=O)[O-] (stereo not given) | ? | -3.7 | 1.0% | 16.6 | ?
CCNC(=S)Nc1cccc([N+](=O)[O-])c1 | 46.7% | -3.1 | -10.3% | -1.0 | 16.8%
CC(C)C(NC(=O)c1ccccc1)C(=O)OCn1nnc2ccccc2c1=O (stereo not given) | -11.0% | nt | nt | nt | 9.9%
CCOc1ccc(N2CC(C(=O)Nc3ccccc3N3CCCC3)CC2=O)cc1 (stereo not given) | -16.1% | -2.1 | -2.0% | -3.8 | -4.0%
CCS(=O)(=O)N1Cc2ccccc2CC1C(=O)Nc1ccc(NC(C)=O)cc1 (stereo not given) | -4.3% | -1.2 | 5.8% | 2.3 | nt
Cc1cnc(NC(=O)CSc2nnc(COc3ccccc3)o2)s1 | 8.8% | 0.9 | 7.8% | 30.2 | 17.1%
COc1ccc(OC)c(NC(=O)COc2ccc(Br)cc2)c1 | -1.3% | -0.9 | -50.8% | -0.8 | -4.2%
COc1ccccc1CNC(=O)CN1C(=O)c2cccc(N)c2C1=O | 119.6% | 39.1* | -10.7% | 68.4* | 123.2%
O=C(O)c1ccc(Cn2ccc3ccccc32)o1 | 9.8% | 0.5 | ? | -6.6 | 204.5%
COc1ccc(Cc2nnc(SCC(=O)N3CCCC(C)C3)o2)cc1 (stereo not given) | 7.38µM* | 4.6 | 2.3% | 16.9 | ?
Cc1c(C)n(CCC#N)c2ccc(Cl)cc12 | -23.4% | -3.4 | -15.0% | 44.5 | ?
COc1cc(OC)c(CN2CCC(CO)(CCOc3ccccc3)CC2)c(OC)c1 | ? | -7.8 | 9.6% | -6.9 | 0.0%
O=C(NCCCN1CCCCC1)c1ccc2c(c1)ncn2C1CCCC1 | -10.5% | -1.6 | 7.0% | 20.9 | 98.9%
COc1ccc2c(c1)OC(=O)CC2c1ccc2c(c1)OCO2 (stereo not given) | nt | 8.1 | nt | i | nt
COc1ccc(CSc2nc(CSC)cc(N3CCOCC3)n2)cc1 | 11.7µM* | 5.0 | -47.1% | -7.3 | ?
Cc1cc(C)nc(SCCn2c(N3CCC(C)CC3)nc3c2c(=O)n(C)c(=O)n3C)n1 | 41.6% | -3.5 | -1.1% | 24.6 | 2.33µM*
COc1cc(CNCCO)ccc1OCC(=O)Nc1ccc(Br)cc1 | ? | 24.4* | -2.9% | 22.9 | nt
O=S(=O)(c1c(F)cccc1F)C1CCN(S(=O)(=O)c2ccc3c(c2)OCCO3)CC1 | nt | -3.3 | nt | 30.8 | nt
N#Cc1ncn(-c2ccc(Oc3ccccc3)cc2)c1N | -14.2% | 12.0 | -2.1% | -11.3 | 27.1%
CN(C)c1ccc2nc3c(=O)[nH]c(=O)nc-3n(CC(O)C(O)C(O)CO)c2c1 (stereo not given) | 4.15µM* | -3.1 | 0.9% | -1.0 | 44.2%
CC(=O)NC1(NC(C)=O)CCN(C)CC1 | 21.6% | -1.5 | 6.2% | -2.8 | -6.6%
O=C(Nc1ccccc1Cl)c1ccc(-n2cccn2)c([N+](=O)[O-])c1 | 5.1% | 16.0 | -7.3% | 41.5* | ?
C/C=C/C(=O)N1CC2(CC(c3cccc(NC(=O)/C(C)=C/C)c3)=NO2)C[C@H]1C(N)=O (stereo not given in full) | 46.1% | -2.2 | -0.8% | -4.6 | 67.6%
CCOC(=O)c1c(NC(=O)C(c2ccccc2)c2ccccc2)sc2c1C1CCN2CC1 | 2.08µM* | 8.2 | -4.6% | 9.3 | ?
Cc1cc(-c2ccccc2)nc(N2CCC(C(=O)NCc3ccccc3Cl)CC2)n1 | 39.2% | 26.6* | 18.5% | 54.4* | -18.4%
O=C(Nc1cccnc1)c1ccc(-c2ccccc2)cc1 | 116.7% | 32.8* | nt | 71.9* | 36.8%[1.15 µM]
COC(=O)c1cc(C(=O)c2cc(F)ccc2O)cn2c(=O)c3c(C)c(C)sc3nc12 | 2.08µM* | -2.6 | -2.3% | 9.0 | 2.62µM*
CCCN(CC(=O)Nc1ccc(Cl)cc1Cl)C(=O)/C=C/c1ccco1 | 64.9% | 76.8* | -22.6% | 174.1* | -11.4%
